Source: PubChem BioAssay (NCATS)
“And” between values parts separate entries of the source, which are not always exact repeats. Equal values may be shown once. Results filed as inconclusive are left out. The source made the active and inactive calls. Unless noted, the call rests on the fitted dose curve; in most records, active means well fitted curve in the direction sought with a large enough effect; inconclusive means small, poorly fitted or top-dose-only effect, or another doubt; inactive means no such curve, though single readings can be large; an effect the other way counts as inactive or inconclusive.

Legend:
[1] = Cell Viability - BJ (AID 421; calls by dose curve;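 further: potency means the concentration at half of the fitted maximal effect; cells exposed to compound for 40 hours at 37 °C before readout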); conditions: BJ fibroblast viability, qHTS
Outline: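 Luminescent ATP signal (CellTiter-Glo, 20 min at room temperature) served as the read-out of viable BJ cells after 40 hours of compound treatment. Responses were scaled between DMSO and 100 uM tamoxifen, and AC50 values were obtained by Hill modeling.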

[2] = Cell Viability - Hek293 (AID 427;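 active means compounds whose dose-response curve shows a full or clear partial loss of cell viability, called from curve shape rather than a numeric limit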;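 further: potency means the concentration at half of the fitted maximal effect; cells exposed to compound for 40 hours at 37 °C before reading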); conditions: qHTS
Outline: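 Luminescent ATP read-out (CellTiter-Glo, 20 min RT) after 40 hr compound exposure at 37 °C in complete medium. Signal normalized to DMSO (basal) and 100 uM tamoxifen (100% inhibition); concentration-response fitted with the standard Hill equation to give AC50.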

[3] = Cell Viability - HepG2 (AID 433; calls by dose curve;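 further: potency means the concentration at half of the fitted maximal effect; potency for ATP loss meaning cytotoxicity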); conditions: qHTS
Outline: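 ATP luminescence (CellTiter-Glo) after 40 h compound exposure, 37 °C, HepG2, 1500 cells/well, complete medium. Normalized: DMSO = basal, 100 uM tamoxifen = 100% inhibition. AC50 via standard Hill equation.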

[4] = Cell Viability - MRC5 (AID 434; calls by dose curve;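 further: potency means the concentration at half of the fitted maximal effect; potency reflects cytotoxicity seen as loss of intracellular ATP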); conditions: MRC5 lung fibroblast viability, qHTS
Outline: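 MRC5 normal human lung fibroblasts, 1500 cells/well, exposed to compound for 40 hr at 37 C. Cellular ATP was read by CellTiter-Glo luminescence; data normalized to DMSO and 100 uM tamoxifen, with AC50 from Hill fits.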

[5] = Cell Viability - SK-N-SH (AID 435; calls by dose curve; further: potency means the concentration at half of the fitted maximal effect); conditions: SK-N-SH neuroblastoma cell viability qHTS
Outline: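 CellTiter-Glo ATP luminescence, 20 min RT read; cells pre-plated 5 hr, compound 40 hr at 37 °C, 1500 cells/well, complete medium. Normalized DMSO = 0, 100 uM tamoxifen = 100% inhibition; Hill-fit AC50.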

[6] = biological target: Mitogen-activated protein kinase 10 (Mus musculus) (UniProt Q61831); test: JNK3 AlphaScreen Assay (AID 530; active means well fitted curve in either direction with a large enough effect, not every such curve was filed as active;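 further: kinase came from lysate of stimulated human HepG2 cells; signal reports phosphorylation of biotinylated GST-cJun 1-79 at Ser73 with 10 µM ATP; on the % scale 0 is the no-effect control and ±100 the full control effect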)
Outline: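 qHTS format: compounds tested as titrations against IL-1beta/TNF-alpha-activated HepG2 lysate JNK3 with biotin-GST-cJun substrate and 10 uM ATP at room temperature. Loss of anti-phospho-cJun AlphaScreen signal indicates inhibition.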

[7] = Cell Viability - N2a (AID 540); conditions: N2a mouse neuroblastoma cell viability; activity change, negative = cytotoxicity: at 92.2 µM (top of the series);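 further: plate controls were DMSO alone for no effect and tamoxifen control for full effect; nearly all actives have a fitted effect of over 45% in size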
Outline: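 First, 1500 N2a cells per well incubate 5 hr at 37 °C; next, compounds are added and incubated 40 hr at 37 °C; finally CellTiter-Glo is added and luminescence read after 20 min, with AC50 derived by Hill modeling.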

[8] = Cell Viability - NIH 3T3 (AID 541); conditions: NIH 3T3 cell viability, qHTS; activity change, negative = cytotoxicity: at 92.2 µM (top of the series);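 further: plate controls were DMSO alone for no effect and tamoxifen positive control for full effect; nearly all actives have a fitted effect of over 25% in size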
Outline: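 AC50 values reflect concentration-dependent loss of intracellular ATP in NIH 3T3 cells after 40 hr treatment in complete culture medium, quantified by luciferase-based luminescence.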

[9] = Cell Viability - HUV-EC-C (AID 542); further: on the % scale 0 is the no-effect control and ±100 the full control effect; nearly all actives have a fitted effect of over 35% in size
Outline: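 Decrease in cellular ATP, quantified by luciferase luminescence, reflects toxicity in normal human vascular endothelial HUV-EC-C cells given compound for 40 hr in complete culture medium. Values are AC50s from concentration-response curves.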

[10] = Cell Viability - H-4-II-E (AID 543); further: on the % scale 0 is the no-effect control and ±100 the full control effect; nearly all actives have a fitted effect of over 35% in size
Outline: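 Here, cytotoxicity is measured in the rat hepatoma line H-4-II-E as loss of intracellular ATP after 40 hr compound treatment, detected by luciferase luminescence.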

[11] = Cell Viability - SH-SY5Y (AID 544); conditions: SH-SY5Y neuroblastoma cell viability; viability change, negative = cytotoxic: at 92.2 µM (top of the series); further: nearly all actives have a fitted effect of over 55% in size
Outline: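 Cytotoxicity is scored as a concentration-dependent fall in intracellular ATP in human SH-SY5Y cells treated 40 hr in complete culture medium. Potency is expressed as AC50 from a Hill equation fit.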

[12] = Cell Viability - Renal Proximal Tubule (AID 545); conditions: renal proximal tubule cells viability, primary cells of rat origin; activity change, negative = cytotoxicity: at 91.7 µM (top of the series); further: nearly all actives have a fitted effect of over 40% in size
Outline: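 Rat kidney proximal tubule cells, freshly isolated; 1000 cells/well, 5 hr settle, compound 40 hr 37 °C. CellTiter-Glo 20 min RT, luminescence read. AC50 by standard Hill fit.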

[13] = Cell Viability - Mesenchymal (AID 546); conditions: mesenchymal cells viability, qHTS; activity change, negative = cytotoxicity: at 91.7 µM (top of the series);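 further: cells exposed to compound for 40 hours before reading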
Outline: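 Human kidney mesenchymal cells from normal renal glomeruli, 1000 cells/well, rested 5 hr at 37 °C, then treated 40 hr at 37 °C in complete medium. Cellular ATP read by CellTiter-Glo luminescence; AC50 from Hill-equation fits.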

[14] = Cellular Toxicity (caspase-3) HepG2 (AID 654);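 further: cells exposed to compound for 16 hours before reading; 0% = DMSO alone and 100% = caspase signal from 100 µM tamoxifen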
Outline: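 qHTS, HepG2, 1500 cells/well, complete medium; cpd 16 h 37 °C; Caspase-Glo 3/7, 20 min RT; lum. Norm: DMSO vs 100 uM tamoxifen; AC50 Hill fit.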

[15] = Cellular Toxicity (caspase-3) Jurkat (AID 655); conditions: Jurkat caspase-3 activation, luminescence; caspase-3 activation: at 92.2 µM (top of the series), DMSO = 0%, tamoxifen = 100%;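 further: cells exposed to compound for 16 h at 37 °C before reading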
Outline: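 Luminescent caspase-3/7 readout (aminoluciferin substrate cleavage) in human T-cell leukemia Jurkat cells after 16 hr compound exposure. Concentration-response normalized to DMSO and 100 uM tamoxifen; AC50 by standard Hill equation.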

[16] = Cellular Toxicity (caspase-3) BJ (AID 658); conditions: Potency: caspase-3 activation;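 further: 0% = DMSO basal and 100% = 10 µM staurosporine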
Outline: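 BJ human foreskin fibroblasts, 1000 cells/well, treated 16 hours at 37 °C in complete medium; caspase 3/7 activity by Caspase-Glo luminescence after 1 hr at room temperature. Normalized to DMSO and 10 uM staurosporine; AC50 from Hill fits.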

[17] = Cellular Toxicity (caspase-3) Mesangial (AID 660); conditions: mesangial cells, normalized: DMSO 0%, 100 µM tamoxifen 100%; at 91.7 µM (top of the series);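 further: combined caspase 3 and 7 activity read by Caspase-Glo luminescence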
Outline: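 Concentration-response qHTS: compound-induced rise in caspase 3/7 luminescence in human mesangial cells after 16 h, normalized to DMSO and 100 uM tamoxifen controls.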

[18] = Cellular Toxicity (caspase-3) SK-N-SH (AID 661); conditions: SK-N-SH caspase-3 activation, qHTS; caspase-3 activation: at 91.7 µM (top of the series), DMSO as zero, staurosporine as full;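 further: 0% = DMSO basal and 100% = 10 µM staurosporine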
Outline: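 Caspase 3/7 activation is measured as a luminescence increase from aminoluciferin released by substrate cleavage in SK-N-SH cells after 16 hr compound treatment; values are AC50 from concentration-response curves.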

[19] = Cellular Toxicity (caspase-3) H-4-II-E (AID 663); conditions: H-4-II-E rat hepatoma; Potency: caspase-3 activation; caspase-3 activation: at 92.2 µM (top of the series), scaled: DMSO 0%, 100 µM tamoxifen 100%;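 further: cells exposed to compound for 16 hr before readout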
Outline: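 Rat hepatoma H-4-II-E cells (1500/well) plated 5 hr, then exposed to compound titrations for 16 hr at 37 °C. Caspase-Glo 3/7 luminescence read after 20 min at RT; data normalized to DMSO and 100 uM tamoxifen, AC50 from Hill fits.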

[20] = Cellular Toxicity (caspase-3) NIH 3T3 (AID 666);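 further: 0% = DMSO basal and 100% = 100 µM tamoxifen stimulation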
Outline: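 Concentration-response qHTS in NIH 3T3 mouse fibroblasts scores caspase-3/7 activation as rising luminescence after 16 hr compound exposure. Signals are scaled between DMSO-only and 100 uM tamoxifen.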

[21] = Cellular Toxicity (caspase-3) Renal Proximal Tubule (AID 667);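 further: cells exposed to compound for 16 hours at 37 °C before detection; 0% = DMSO basal and 100% = 10 µM staurosporine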
Outline: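 Luminescent caspase 3/7 signal from peptide-aminoluciferin cleavage measures apoptosis in freshly isolated rat kidney proximal tubule cells after 16 h compound exposure. Concentration-response data are normalized to DMSO and 10 uM staurosporine, and AC50 values come from Hill equation fits.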

[22] = biological target: Cytochrome P450 3A4 (Homo sapiens) (UniProt P08684); test: qHTS Assay for Inhibitors and Substrates of Cytochrome P450 3A4 (AID 884); further: on the % scale 0 is the no-effect control and ±100 the full control effect; nearly all actives have a fitted effect of over 50% in size
Outline: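 20 nM human CYP3A4 with 25 uM Luciferin-PPXE (at KM) in 200 mM KPO4, preincubated 10 min with compound; NADPH regeneration started a 60 min RT reaction. Luciferin detected by luminescence, normalized to 57 uM ketoconazole as full inhibition.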

[23] = Cell Viability - LYMP2-001 (AID 921);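 further: 0% = DMSO only and full inhibition = tetraoctylammonium bromide control wells; nearly all actives have a fitted effect of over 70% in size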
Outline: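 CellTiter-Glo luminescence (intracellular ATP) after 24 hr compound exposure at 37 C, 2500 lymphoblastoid cells/well in complete medium. AC50 fitted with standard Hill equation; tetraoctylammonium bromide positive control.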

[24] = MultiTox-Fluor Cytotoxicity Assay - LYMP1-001 - Dead Cells (AID 946);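 further: 0% = DMSO and 100% = tetraoctylammonium bromide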
Outline: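 AC50 from Hill fit of concentration-response; data normalized to DMSO (basal) and 15 uM tetraoctylammonium bromide (100%). LYMP1-001 lymphoblastoid cells, 2500/well, 16 hr compound at 37 C; dead-cell protease fluorescence, Ex/Em 485/520.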

[25] = MultiTox-Fluor Cytotoxicity Assay - LYMP1-001 - Live Cells (AID 947);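 further: 0% = DMSO only and full inhibition = tetraoctylammonium bromide control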
[26] = Cell Viability - LYMP1-002 - Assay at 16 hr (AID 948);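 further: 0% = DMSO alone and full effect = 92 µM tetraoctylammonium bromide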
Outline: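 LYMP1-002 human lymphoblastoid cells, 2500/well; 5 hr 37 C; cpd 16 hr 37 C; CellTiter-Glo 30 min RT; luminescence (ATP). Concentration-response, Hill-fit AC50. Pos ctrl tetraoctylammonium bromide.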

[27] = MultiTox-Fluor Cytotoxicity Assay - LYMP1-002 - Live Cells (AID 955); further: on the % scale 0 is the no-effect control and ±100 the full control effect
Outline: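 Cytotoxicity in the human lymphoblastoid line LYMP1-002 is measured as loss of live-cell protease activity after 16 h treatment in complete culture medium. AC50 is derived from Hill-equation fits of qHTS concentration-response data.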

[28] = MultiTox-Fluor Cytotoxicity Assay - LYMP1-002 - Dead Cells (AID 960);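 further: 0% = DMSO and 100% = tetraoctylammonium bromide; nearly all actives have a fitted effect of over 60% in size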
Outline: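 Acute cytotoxicity in a human lymphoblastoid line is scored as rising dead-cell protease signal after 16 hr exposure at 37 C, measured fluorometrically (485/520).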

[29] = MultiTox-Fluor Cytotoxicity Assay - LYMP1-003 - Dead Cells (AID 961);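 further: 0% = DMSO and 100% = tetraoctylammonium bromide; nearly all actives have a fitted effect of over 70% in size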
Outline: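 Human lymphoblastoid LYMP1-003 cells (2500/well) were treated with compounds for 16 hr at 37 C in complete medium. Dead-cell protease release was read by bis-AAF-R110 fluorescence (Ex/Em 485/520). AC50 came from Hill fits, normalized to DMSO and 15 uM tetraoctylammonium bromide.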

[30] = MultiTox-Fluor Cytotoxicity Assay - LYMP1-003 - Live Cells (AID 962);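 further: 0% = DMSO only and full loss = 92 µM tetraoctylammonium bromide; cytotoxic hits lower the live-cell protease signal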
Outline: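 Cells plated at 2500 per well and incubated 5 hr; compounds added and incubated 16 hr at 37 C; MultiTox-Fluor reagent added for 60 min at room temperature; fluorescence of liberated AFC measured at 405/510 nm.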

[31] = Cell Viability - LYMP1-003 - Assay at 24 hr (AID 963);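 further: plate controls were DMSO only for no effect and tetraoctylammonium bromide positive control for full effect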
Outline: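 Acute toxicity in LYMP1-003 lymphoblastoid cells: 24 hr compound treatment at 37 C, ATP measured with CellTiter-Glo after 30 min at room temperature. AC50 derived by fitting the Hill equation to qHTS titrations.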

[32] = Cell Viability - LYMP1-003 - Assay at 40 hr (AID 964); further: on the % scale 0 is the no-effect control and ±100 the full control effect; nearly all actives have a fitted effect of over 60% in size
Outline: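 This qHTS cytotoxicity screen treats human lymphoblastoid cells (LYMP1-003) with compounds for 40 hr and quantifies cellular ATP via luciferase luminescence.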

[33] = Cell Viability - LYMP2-003 (AID 965);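 further: cells exposed to compounds for 24 h before reading; 0% = DMSO only and full effect = 92 µM tetraoctylammonium bromide; nearly all actives have a fitted effect of over 50% in size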
Outline: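 CellTiter-Glo luminescence (cellular ATP) after 24 h compound exposure at 37 C in complete medium; 2500 cells/well, 5 h settling beforehand. Concentration-response fitted to standard Hill equation for AC50. Tetraoctylammonium bromide served as positive control.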

[34] = Cell Viability - LYMP2-004 (AID 966);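 further: plate controls were DMSO only for no effect and tetraoctylammonium bromide control for full effect; nearly all actives have a fitted effect of over 65% in size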
Outline: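 Acute toxicity is scored as a concentration-dependent drop in intracellular ATP, quantified by luciferase luminescence, in human lymphoblastoid cells exposed to compound for 24 hr. AC50 derives from Hill-equation modelling.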

[35] = Cell Viability - LYMP2-005 (AID 967);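 further: plate controls were DMSO only for no effect and 92 µM tetraoctylammonium bromide control for full effect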
Outline: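 Steps: seed 2500 LYMP2-005 cells/well, incubate 5 h at 37 C, add compound, incubate 24 h at 37 C, add CellTiter-Glo, wait 30 min at RT, read luminescence. Concentration-response data fitted to Hill equation for AC50.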

[36] = Cell Viability - LYMP2-009 (AID 968)
[37] = Cell Viability - LYMP2-011 (AID 969)
Outline: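 Acute toxicity is scored as a concentration-dependent drop in intracellular ATP of a human lymphoblastoid line after 24 hr treatment. Values are AC50s modeled with the Hill equation.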

[38] = Cell Viability - LYMP2-013 (AID 970)
Outline: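 Acute toxicity was measured in human lymphoblastoid cells (2500/well) exposed to compound titrations for 24 hr, with ATP luminescence (CellTiter-Glo) as read-out and AC50 fitted by Hill equation.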

Chain of Cytochrome P450 3A4 (Homo sapiens) (P08684 whole entry, looked up): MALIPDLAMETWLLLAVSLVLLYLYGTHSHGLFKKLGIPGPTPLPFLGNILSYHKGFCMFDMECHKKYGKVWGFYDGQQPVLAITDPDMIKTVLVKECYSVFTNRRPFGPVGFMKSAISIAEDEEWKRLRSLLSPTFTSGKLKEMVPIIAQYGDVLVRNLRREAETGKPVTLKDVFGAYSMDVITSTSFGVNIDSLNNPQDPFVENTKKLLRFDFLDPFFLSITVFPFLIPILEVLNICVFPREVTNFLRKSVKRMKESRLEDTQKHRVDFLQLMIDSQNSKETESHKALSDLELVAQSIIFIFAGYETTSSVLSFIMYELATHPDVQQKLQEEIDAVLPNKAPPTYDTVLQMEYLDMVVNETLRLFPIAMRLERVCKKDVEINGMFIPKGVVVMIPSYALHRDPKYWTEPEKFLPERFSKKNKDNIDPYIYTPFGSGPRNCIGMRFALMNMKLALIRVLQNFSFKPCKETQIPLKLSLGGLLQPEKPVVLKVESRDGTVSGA

O=C(/C=C/c1ccc(O)c(O)c1)OC1C[C@](O)(C(=O)O)C[C@@H](O)[C@H]1O (stereo partly drawn)
inactive: Potency [1] > 92 µM | Potency [2] > 92 µM | Potency [3] > 92 µM | Potency [4] > 92 µM | Potency [5] > 92 µM | Potency [6] | Potency [7] | Potency [8] | Potency [9] | Potency [10] | Potency [11] | Potency [12] | Potency [13] | Potency [14] | Potency [15] | Potency [16] | caspase-3 activation [17] -0.588% and 1.58% | caspase-3 activation [18] 0.0888% and -0.0196% | caspase-3 activation [19] 0.575% and -0.278% | Potency [20] | outcome [21] | Potency [22] | Potency [23] | Potency [24] | Potency [25] | Potency [26] | Potency [27] | Potency [28] | Potency [29] | Potency [30] | Potency [31] | Potency [32] | Potency [33] | Potency [34] | Potency [35] | Potency [36] | Potency [37] | Potency [38]
